# Only some compounds are listed: those with a hit (about 4.2% of all), similar ones and a draw of the others.
# DAX1 inh: blocks DAX1 repression of SF-1 activated StAR promoter. HEK293T StAR-luciferase reporter, SF-1/DAX-1 repression relief. inhibition, % at 6.8 µM. 370,000 compounds, 1.1% hits;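 active means inhibition above the mean over all tested compounds plus 3 SD, cut at about 3.6% in these data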;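 further: 0% = DAX-1 cells with DMSO and 100% = cells lacking DAX-1 with DMSO; higher inhibition means more luminescence from relief of DAX-1 repression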
# hgDAF12 agonist: agonists of H. glycines DAF-12 nuclear receptor; HEK293 GAL4-hgDAF12 UAS-luciferase reporter, agonist luminescence; normalized to butyrate control; activation, % at 6.8 µM; 370,000 compounds, 1.8% hits; AID 687014;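 active means activation above a cutoff set at the mean of all screened compounds plus 3 SD, cut at about 10% in these data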;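 further: 0% = DMSO wells and 100% = sodium butyrate wells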
# ssDAF12 agonist: activators of S. stercoralis DAF-12 nuclear receptor | activation, % at 6.8 µM | 370,000 compounds, 1% hits | HEK293 ssDAF-12/GRIP1 lit1-tk-luc reporter, luminescence; % of 3 µM dafachronic acid response;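 active means activation above the mean over all tested compounds plus 3 SD, cut at about 0.9% in these data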;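 further: 0% = DMSO-only wells and 100% = 3 µM delta7-dafachronic acid wells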
# hcDAF12 agonist: activators of H. contortus DAF-12 nuclear receptor | AID 652067 | HEK293 hcDAF-12 lit1-tk-luc reporter, luminescence; 0% DMSO, 100% Δ7-dafachronic acid | activation, % at 6.8 µM | 370,000 compounds, 1.4% hits;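 active means activation above the mean of all tested compounds plus 3 SD, cut at about 5.5% in these data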;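 further: 100% = response to 3 µM Δ7-dafachronic acid high control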
# SMARCA2 act: SMARCA2 function activation, primary screen; MG213 cells, MMTV-luciferase reporter, dexamethasone, overnight; activation, % at 9.1 µM; 370,000 compounds, 1% hits; AID 652017; in the data active means activation above about 7.8%;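 further: 0% = vehicle wells and 100% = reference activator wells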
# SMARCA2 conf: confirmation of SMARCA2 (BRM) function activators; shares compounds with SMARCA2 act; MG213 cells, MMTV-luciferase with dexamethasone, luminescence, overnight; MG213 cells expressing E1A, Rb sequestered; DMSO wells 0%, reference activator 100%; activation, % at 9.1 µM; 3,500 compounds, 30% hits; AID 652260;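 active means activation above its plate's cutoff, the mean activation of tested wells plus 3 SD, cut at about 7.9% in these data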
# VP16 Luc act: counter-screen for SMARCA2 activators: GAL4-VP16 luciferase reporter activation. HEK293 GAL4-VP16 pG5luc reporter, luciferase luminescence; scaled: DMSO wells 0%, SAHA wells 100%. 3,500 compounds, 41% hits. shares compounds with SMARCA2 act. AID 686939. activation, % at 9.1 µM;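 active means activation above the solvent-only control well mean plus 3 SD, averaged across control plates, cut at about 5.2% in these data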
# LXR ag: activates human LXR-beta, counter-screen for hcDAF-12 agonists; 3,400 tested, under 10 active; activation, % at 6.8 µM; HEK293 Gal4-LXR tk-luc reporter, luminescence, 24 h; normalized: DMSO 0%, positive control 100%; shares compounds with hcDAF12 agonist; AID 743027;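 active means mean percent activation of the reporter above a cutoff set as the average over tested compounds plus their standard deviation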
# Target sequence (P55055 whole entry, looked up, the tested form may be a part): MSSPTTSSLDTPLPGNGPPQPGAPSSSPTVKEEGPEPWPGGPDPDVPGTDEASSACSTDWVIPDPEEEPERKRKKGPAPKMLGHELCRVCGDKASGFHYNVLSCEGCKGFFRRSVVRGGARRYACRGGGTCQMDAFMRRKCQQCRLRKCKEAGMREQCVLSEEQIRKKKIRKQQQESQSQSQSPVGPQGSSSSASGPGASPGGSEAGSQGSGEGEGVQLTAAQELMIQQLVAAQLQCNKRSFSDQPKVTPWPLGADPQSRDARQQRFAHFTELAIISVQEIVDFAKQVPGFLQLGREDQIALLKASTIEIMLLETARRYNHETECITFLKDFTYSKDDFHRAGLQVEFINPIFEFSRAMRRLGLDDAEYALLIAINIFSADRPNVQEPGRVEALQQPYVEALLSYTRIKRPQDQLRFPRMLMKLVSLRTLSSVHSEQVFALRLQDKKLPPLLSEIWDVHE
# hcDAF12 ag: confirmation of H. contortus DAF-12 agonists | shares compounds with hcDAF12 agonist | AID 743032 | activation, % at 6.8 µM | 3,400 compounds, 61% hits | HEK293 hcDAF-12 lit1-tk-luc reporter, luminescence; % of Δ7-dafachronic acid response;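 active means mean activation across triplicate tests above the threshold derived from the earlier primary screen, cut at about 5.5% in these data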;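 further: 0% = DMSO only wells and 100% = 3 µM Δ7-dafachronic acid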
# Active calls of the source: *; / = not tested or not shown.
SMILES,DAX1 inh,hgDAF12 agonist,ssDAF12 agonist,hcDAF12 agonist,SMARCA2 act,SMARCA2 conf,VP16 Luc act,LXR ag,hcDAF12 ag
Cc1ccn2c(C(=O)N/N=C\c3cccs3)c(C)nc2c1,-0.3,1.1,-0.9,-0.4,-0.2,/,/,/,/
O=c1[nH]c2ccccc2c2nc3ccccn3c12,1.1,12.0*,1.7*,8.1*,12.0*,16.3*,7.1*,0.5,9.5*
Cn1c(=O)cc(OCCCC(=O)Nc2cc(C(F)(F)F)ccn2)c2ccccc21,/,-10.6,-3.0,-5.3,/,/,/,/,/
CCN(C(=O)C1CCCN1S(=O)(=O)c1cccnc1)c1ccccc1 (stereo unspecified),1.2,-1.7,-1.1,1.3,-3.6,/,/,/,/
Clc1ccc(-c2nc3ccccc3[nH]2)cn1,1.1,1.7,-1.3,1.9,3.0,/,/,/,/
COc1ccccc1C(=O)Cc1ccccc1,-0.5,0.7,-0.3,-2.0,1.2,/,/,/,/
O=C(NC(=S)Nc1ccccc1Br)c1cccnc1,-0.4,1.4,-1.4,0.9,-1.8,/,/,/,/
COC(=O)[C@]12C[C@H](CC(=O)N3CCCCC3)C(=O)N(Cc3ccc(Cl)cc3Cl)C1=C[C@H](C(C)(C)C)O[C@@H]2C,-1.1,2.0,-1.7,1.6,-2.3,/,/,/,/
COc1cc(O)c2c(=O)c(-c3ccc(O[C@@H]4O[C@H](CO)[C@@H](O)[C@H](O)[C@H]4O)cc3)coc2c1,1.5,12.1*,0.9,7.2*,8.8*,12.7*,9.1*,1.6,5.5
CNC(=O)c1cc2c(ccc3ccccc32)o1,0.1,3.9,-1.0,7.9*,9.6*,6.6,3.5,0.2,1.1
N/C(Cc1cccc2ccccc12)=N\OC(=O)c1ccccc1F,-2.5,3.7,-0.3,2.3,3.2,/,/,/,/
O=C1c2cccc(NCCNCCO)c2C(=O)c2cccc(NCCNCCO)c21,-5.5,-0.5,0.7,8.9*,10.3*,-15.8,-1.0,2.4,14.5*
Cc1cc2ccccn2c1C(=O)Nc1cccc(Cl)c1,0.9,6.1,0.8,7.0*,8.1*,4.9,3.4,0.3,6.1*
CC(C)C[C@@H]1COc2cccc(N3CCCCC3)c2S(=O)(=O)N1,-1.3,0.2,-0.9,0.3,-1.4,/,/,/,/
CCOC(=O)N1CCN(C(=O)C[C@H]2C[C@@]3(C(=O)OC)C(=C[C@H](C(C)(C)C)O[C@@H]3C)N(Cc3ccccc3)C2=O)CC1,-0.8,-0.9,-1.5,-1.2,0.6,/,/,/,/
O=C(NC(=S)Nc1cccnc1Cl)c1ccc(Cl)cc1,2.7,15.4*,1.1*,10.3*,9.9*,2.9,8.9*,1.1,14.9*
CC1(C(=O)NCc2ccccc2)CN(S(C)(=O)=O)CC(=O)N1Cc1cccc(F)c1 (stereo unspecified),1.9,-4.0,-1.2,-1.4,-3.5,/,/,/,/
O=C(Nc1ccc2c(c1)OCO2)c1cccs1,2.7,11.9*,-0.3,6.6*,10.1*,11.7*,9.6*,0.8,6.1*
Cn1c(C(=O)Nc2ccccc2)cc2sccc21,1.0,11.1*,1.4*,7.0*,9.2*,8.7*,7.2*,0.8,11.7*
c1ccc(COc2ccc(OCCCN3CCCC3)cc2)cc1,4.4*,8.2,0.3,7.3*,8.7*,7.4,9.8*,1.4,9.4*
Cc1cc(C(=O)N(C)C2CCCCC2)no1,0.9,0.8,-1.1,-1.1,-1.2,/,/,/,/
Cc1nc2ccc(Cl)cc2nc(C)/c1=N\O,1.9,11.1*,1.0*,7.7*,8.1*,9.7*,8.7*,0.4,6.3*
Cc1cc2c(cc1C)-n1nnnc1C(N1CCN(CC(=O)N3CCCC3)CC1)C(=O)N2 (stereo unspecified),0.8,2.8,-0.5,-1.0,-0.2,/,/,/,/
c1ccc2[nH]c(-c3ccc4c(c3)OCO4)nc2c1,2.5,12.4*,0.4,9.9*,8.1*,22.4*,11.8*,1.4,4.8
CC(C)(C)c1ccc(-c2nnc3n2N=C(c2ccc4ccccc4c2)CS3)cc1,0.2,-0.3,-1.4,0.6,-4.2,/,/,/,/
SMILES,DAX1 inh,hgDAF12 agonist,ssDAF12 agonist,hcDAF12 agonist,SMARCA2 act,SMARCA2 conf,VP16 Luc act,LXR ag,hcDAF12 ag
COc1cc(/C=N/Nc2ccccn2)ccc1O,2.3,12.1*,0.0,7.3*,9.6*,7.5,10.3*,0.8,7.6*
COc1ccc(NC(=O)c2sc(SC)nc2N)cc1,1.2,12.8*,1.3*,7.3*,10.9*,7.5,3.9,0.6,9.2*
Oc1cccc(Nc2nc(O)c(/C=C3\C=Nc4ccccc43)s2)c1,1.2,10.3,0.5,6.8*,10.7*,15.1*,6.5*,0.3,7.0*
CC(=O)n1cc(/C=C2/N=C(c3ccccc3)OC2=O)c2ccccc21,0.2,2.0,0.0,6.7*,8.2*,-0.7,1.3,0.0,3.6
Clc1ccc(-c2nnc(-c3ccccc3)c(-c3ccccc3)n2)cc1,-0.1,0.4,-1.9,-1.4,-5.0,/,/,/,/
Cc1cc(/C(N)=N/OC(=O)c2cccc(Cl)c2)no1,0.7,5.7,1.5*,7.1*,13.3*,4.4,1.2,0.2,2.2
O=C(Nc1nc2c(F)c(F)c(F)cc2s1)c1ccco1,0.4,4.7,-0.7,0.6,6.0,/,/,/,/
CC1(C(=O)N2CCC(Oc3cccnc3)CC2)CC1,-0.2,4.0,-1.0,0.1,-0.7,/,/,/,/
O=C(c1scc2c1CCCC2)N1CCCCC1,0.3,1.0,-1.3,-1.6,-7.8,/,/,/,/
Cn1cc(-c2nnc(-c3ccccc3)o2)c2ccccc21,3.4,17.0*,1.3*,7.9*,13.1*,5.6,7.2*,1.9,18.0*
Cc1cccc(Cn2cc(CN3CC(N(C)CCOC(=O)c4cc(C)cc(C)c4)CS3(=O)=O)nn2)c1 (stereo unspecified),-0.7,-1.0,-1.8,-1.4,0.1,/,/,/,/
COc1cccc(/C=C/C(=O)OCC(=O)c2ccc(C)c(C)c2)c1OC,-0.5,-0.4,-1.4,-1.4,2.8,/,/,/,/
NNc1nc2c(-c3ccc(Cl)cc3)nnn2c2ccccc12,2.2,9.9,0.4,8.1*,8.4*,7.2,10.9*,1.0,13.7*
CCOC(=O)N/C(N)=N/c1nc2ccccc2s1,4.2*,10.6*,0.2,7.0*,9.9*,8.4*,13.5*,1.3,5.2
O=C(C1=C(O)C(=O)N(CC2CCCO2)C1c1ccc(Cl)cc1)c1ccco1 (stereo unspecified),-0.3,2.1,-0.7,0.2,-2.6,/,/,/,/

# From PubChem
